Each structure is given as a SMILES string. Compounds without any hit were thinned out: in the full panel of roughly 83,000, 20% have a hit.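 Each cell line was grown in a 96-well plate and treated with one concentration of compound for 48 hours. Values below 10 were considered active.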 Unmarked numbers belong to inactive results. Active and inactive are the calls of the source.

The first test relates to SF-295 CNS. The test can be described thus: NCI-60 one-dose screen, 48 h (100 = growth as untreated, 0 = no growth, -100 = all killed). The settings on record: 10 µM unless noted.
For the molecule `COc1cccc2c1c1nc3cc(C)c(C)cc3nc1n2CCN(C)C`, the growth is 20.1%.
On to `COc1cc(NC(C)CCCNC(=O)CCC(=O)NCCCNCCCCCCCCCCNCCCNC(=O)CCC(=O)NCCCC(C)Nc2cc(OC)cc3cccnc23)c2ncccc2c1` (centres undefined), for which the growth was 97% [8 µM].
Turning to `COc1cc(/C=C\C(=O)O)ccc1OCc1ccccc1`, the growth is 101%.
With `CCc1c(Cl)nc(N)nc1Nc1ccc(C)c(C)c1`, the growth was 93.2%.
For the molecule `COc1cc2nc(-c3ccc(C(F)(F)F)cc3)cc(OCCCN3CCOCC3)c2cc1OC`, the growth was -50.1% (active).
For `CCN(CC)c1ccc(/C=N/NC(=O)CSc2nc3ccccc3c(=O)n2Cc2ccc(S(N)(=O)=O)cc2)c(O)c1`, the growth was 20.3%.
With `O=C(c1nnc(Nc2ccccc2Br)o1)c1c[nH]c2ccccc12`, the growth is 108%.
The same measure, in the same setting: under `NNC(=O)c1ccc(-n2nc(-c3ccccc3)c3ccccc32)cc1` stands 75.2%; under `Cc1cnc(C(=O)Nc2nc3ccc(S(=O)(=O)Nc4ccc(C5(C(F)(F)F)CC5)cc4)cc3[nH]2)cn1`, 20.6%; under `CCCCCCCCOc1ccc(/C=N/Nc2cc(C)nc3ccc(Br)cc23)cc1`, 78.8%.
With `Cc1ccc(NC(=O)c2cc(-c3nc4ccccc4s3)c(=O)n(NS(=O)(=O)c3ccc(Cl)cc3)c2N)cc1`, the growth is 101%.
On to `N/C(=N\C(N)=N\c1nc2ccccc2s1)c1cnccn1`, for which the growth was 28%.
On to `CCN(CC)CCCC(C)Nc1cc(O)cc2cccnc12` (centres undefined), for which the growth is 104%.
Same read-out and setting: as for `COc1ccccc1NS(=O)(=O)c1cccc(C(=O)Nc2ccc(Br)cc2)c1`, the figure is 27%; as for `COc1c(Cl)c2c(c(OC)c1OC)-c1ccc(SC)c(=O)cc1[C@@H](NC(=O)OCC(F)(F)F)CC2`, 15%; as for `O=C(Cn1c[n+](CC(=O)c2ccc(-c3ccccc3)cc2)c2ccccc21)Nc1cccc2cccnc12`, 78.1%.
Same read-out and setting: as for `CC(=O)CCC(=O)OCc1cc(=O)c(O)co1`, the figure is 103%; as for `COc1ccccc1NC(=O)C1CC(c2ccc(F)cc2)=NO1` (centres undefined), 96.2%; as for `COc1cccc(-c2nc3occn3c2-c2ccnc(NCCNS(=O)(=O)c3cccc4ccccc34)n2)c1`, 106%.
Still for that read-out and setting: under `N#C/C(=C\c1ccc([N+](=O)[O-])s1)c1nc2cc(Cl)ccc2s1` stands 91.7%; under `CNC(=O)c1cccc(Cn2nc(C)c(NC(=O)c3ccc(COc4ccc(C(F)(F)F)cc4C)cc3)c2C)n1`, 25.8%; under `N#Cc1c(NCc2ccccc2I)sc2c1CCCCC2`, 97.3%.
For the molecule `CCCCCN1C=C/C(=C\C(=O)n2ccc3ccccc32)c2ccccc21`, the growth is 87.7%.
Same read-out and setting: as for `COc1ccc(C(=O)c2cc(C)c(OC)c(C)c2)c(OC)c1OC(=O)C(Cl)Cl`, the figure is 14.5%; as for `NC(=NCc1ccccc1)C(N=Nc1ccccc1)C(=O)NCc1ccccc1` (centres undefined), 53.9%; as for `N#CC1C(C#N)C2c3ccccc3C=CN2C1C(=O)c1ccc(Br)cc1` (centres undefined), 96.8%.
In the case of `O=S(=O)(NCCNc1nccc(-c2c(-c3cccc(O)c3)nc3occn23)n1)c1cccc(F)c1`, the growth was 106%.
With `COc1cc2oc(-c3cccc(C(=O)Nc4ccc5c(c4)OCO5)c3)cc(=O)c2c(O)c1OC`, the growth was 92.1%.
Still for that read-out and setting: under `COc1cc(/C=C/c2cc(O)c(C(C)=O)c(O)c2)cc2c1O[C@]1(C)CC[C@@H](O)C(C)(C)[C@H]1C2` stands 8.72% (active); under `Cc1cnc(C(=O)Nc2nc3ccc(S(=O)(=O)Nc4ccc(C(C)(C)C)cc4)cc3[nH]2)cn1`, 21.9%.
Regarding `O=S(=O)(Nc1ccc(-n2cnc3cc(-c4ccc(O)cc4)ccc32)cc1)c1ccccc1`, the growth was 87.9%.
In the case of `Nc1n[nH]c2cccc(C#Cc3cccc(C(=O)Nc4cc(CN5CCOCC5)cc(C(F)(F)F)c4)c3)c12`, the growth is 54.6%.
In the case of `COc1ccc(C(=O)c2cc(C)c(OC)c(C)c2)c(OC)c1N(C(=O)CCl)C(=O)CCl`, the growth was 5.4% (active).
`O=S(=O)(NCCNc1nccc(-c2c(-c3cccc(O)c3)nc3occn23)n1)c1ccccc1`: the growth was 96.6%.
For the molecule `CC(C)(C)c1ccc(NS(=O)(=O)c2ccc3nc(NC(=O)c4cnccn4)[nH]c3c2)cc1`, the growth was 35%.
Regarding `C#CCNC(=O)c1cccc2c1cc(C)n2-c1nc2c(c(NCc3ccccc3)n1)CCCC2`, the growth is -68.2% (active).
Consider `NC1=NN=C(N)C1=Cc1cc2ccccc2n2nnnc12`, for which the growth is 99.3%.

In a further test the test system is SF-539 CNS. The test is described as above. The settings on record: 10 µM unless noted.
As for `COc1cccc2c1c1nc3cc(C)c(C)cc3nc1n2CCN(C)C`, the growth is 23.2%.
For `COc1cc(NC(C)CCCNC(=O)CCC(=O)NCCCNCCCCCCCCCCNCCCNC(=O)CCC(=O)NCCCC(C)Nc2cc(OC)cc3cccnc23)c2ncccc2c1` (centres undefined), the growth is 75.7% [8 µM].
`COc1cc(/C=C\C(=O)O)ccc1OCc1ccccc1`: the growth is 99.5%.
Consider `CCc1c(Cl)nc(N)nc1Nc1ccc(C)c(C)c1`, for which the growth was 100%.
For `COc1cc2nc(-c3ccc(C(F)(F)F)cc3)cc(OCCCN3CCOCC3)c2cc1OC`, the growth was 46%.
In the case of `CCN(CC)c1ccc(/C=N/NC(=O)CSc2nc3ccccc3c(=O)n2Cc2ccc(S(N)(=O)=O)cc2)c(O)c1`, the growth was 27.9%.
On the same count and under the same terms, under `O=C(c1nnc(Nc2ccccc2Br)o1)c1c[nH]c2ccccc12` stands 104%; under `NNC(=O)c1ccc(-n2nc(-c3ccccc3)c3ccccc32)cc1`, 82.8%.
Regarding `Cc1cnc(C(=O)Nc2nc3ccc(S(=O)(=O)Nc4ccc(C5(C(F)(F)F)CC5)cc4)cc3[nH]2)cn1`, the growth was -1.85% (active).
`CCCCCCCCOc1ccc(/C=N/Nc2cc(C)nc3ccc(Br)cc23)cc1`: the growth is 32.6%.
Turning to `Cc1ccc(NC(=O)c2cc(-c3nc4ccccc4s3)c(=O)n(NS(=O)(=O)c3ccc(Cl)cc3)c2N)cc1`, the growth is 97.2%.
On to `N/C(=N\C(N)=N\c1nc2ccccc2s1)c1cnccn1`, for which the growth was 16%.
On to `CCN(CC)CCCC(C)Nc1cc(O)cc2cccnc12` (centres undefined), for which the growth is 103%.
Still for that read-out and setting: under `COc1ccccc1NS(=O)(=O)c1cccc(C(=O)Nc2ccc(Br)cc2)c1` stands 64.3%.
On the same count and under the same terms, as for `COc1c(Cl)c2c(c(OC)c1OC)-c1ccc(SC)c(=O)cc1[C@@H](NC(=O)OCC(F)(F)F)CC2`, the figure is -19% (active); as for `O=C(Cn1c[n+](CC(=O)c2ccc(-c3ccccc3)cc2)c2ccccc21)Nc1cccc2cccnc12`, 23.6%; as for `CC(=O)CCC(=O)OCc1cc(=O)c(O)co1`, 110%.
Turning to `COc1ccccc1NC(=O)C1CC(c2ccc(F)cc2)=NO1` (centres undefined), the growth was 95.5%.
Turning to `COc1cccc(-c2nc3occn3c2-c2ccnc(NCCNS(=O)(=O)c3cccc4ccccc34)n2)c1`, the growth is 109%.
Regarding `N#C/C(=C\c1ccc([N+](=O)[O-])s1)c1nc2cc(Cl)ccc2s1`, the growth was -35% (active).
Still for that read-out and setting: as for `CNC(=O)c1cccc(Cn2nc(C)c(NC(=O)c3ccc(COc4ccc(C(F)(F)F)cc4C)cc3)c2C)n1`, the figure is 72%; as for `N#Cc1c(NCc2ccccc2I)sc2c1CCCCC2`, 97.3%.
For `CCCCCN1C=C/C(=C\C(=O)n2ccc3ccccc32)c2ccccc21`, the growth was 102%.
On to `COc1ccc(C(=O)c2cc(C)c(OC)c(C)c2)c(OC)c1OC(=O)C(Cl)Cl`, for which the growth was -16% (active).
Take `NC(=NCc1ccccc1)C(N=Nc1ccccc1)C(=O)NCc1ccccc1` (centres undefined): the growth is 50.3%.
On to `N#CC1C(C#N)C2c3ccccc3C=CN2C1C(=O)c1ccc(Br)cc1` (centres undefined), for which the growth is 89.3%.
For the molecule `O=S(=O)(NCCNc1nccc(-c2c(-c3cccc(O)c3)nc3occn23)n1)c1cccc(F)c1`, the growth is 111%.
Same read-out and setting: under `COc1cc2oc(-c3cccc(C(=O)Nc4ccc5c(c4)OCO5)c3)cc(=O)c2c(O)c1OC` stands 88.8%.
Take `COc1cc(/C=C/c2cc(O)c(C(C)=O)c(O)c2)cc2c1O[C@]1(C)CC[C@@H](O)C(C)(C)[C@H]1C2`: the growth was 9.14% (active).
Take `Cc1cnc(C(=O)Nc2nc3ccc(S(=O)(=O)Nc4ccc(C(C)(C)C)cc4)cc3[nH]2)cn1`: the growth was -33.6% (active).
For `O=S(=O)(Nc1ccc(-n2cnc3cc(-c4ccc(O)cc4)ccc32)cc1)c1ccccc1`, the growth was 67.3%.
Still for that read-out and setting: as for `Nc1n[nH]c2cccc(C#Cc3cccc(C(=O)Nc4cc(CN5CCOCC5)cc(C(F)(F)F)c4)c3)c12`, the figure is 8.6% (active); as for `COc1ccc(C(=O)c2cc(C)c(OC)c(C)c2)c(OC)c1N(C(=O)CCl)C(=O)CCl`, -21.1% (active).
In the case of `O=S(=O)(NCCNc1nccc(-c2c(-c3cccc(O)c3)nc3occn23)n1)c1ccccc1`, the growth was 105%.
On to `CC(C)(C)c1ccc(NS(=O)(=O)c2ccc3nc(NC(=O)c4cnccn4)[nH]c3c2)cc1`, for which the growth was -0.716% (active).
Take `C#CCNC(=O)c1cccc2c1cc(C)n2-c1nc2c(c(NCc3ccccc3)n1)CCCC2`: the growth is -23.4% (active).
As to `NC1=NN=C(N)C1=Cc1cc2ccccc2n2nnnc12`, the growth was 102%.

The values are drawn from PubChem BioAssay (NCI).
